The source of these data is PubChem BioAssay (NCI).

Each structure is given as a SMILES string. About 79,000 compounds went through this panel and 15% of them were active in at least one assay; those are over-represented in the sample as a whole. Activity calls are given as the source filed them. Rule as the data show it: active = growth inhibition above about 70%; inactive = the rest.

This test can be described thus: NCI Yeast Anticancer Drug Screen. Data for the rad50 strain (AID 155).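 Also: 0% = growth of vehicle-only cultures of the same strain.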 As to conditions: S. cerevisiae rad50 strain growth inhibition; at 50.0 µM; active compounds read high. The protocol:
Growth inhibition of yeast strains with defined genetic alterations is measured as a screen for potential anti-cancer activity. Selected strains with alterations in DNA damage repair or cell cycle control were exposed to compounds and growth inhibition was measured relative to vehicle treated controls. The strain used in this assay is rad50
As to `CC[Si](/C=C(/C)C(C)(C)C)(CC)CC`, the growth inhibition is 0.9% (inactive).

Consider `CN(C)S(=O)(=O)N(C)C`, for which the growth inhibition is -1.55% (inactive).

Regarding `O=C1C2CC3CC(C2)CC1C3`, the growth inhibition was 15.1% (inactive).

In the case of `COC(=O)c1nc(N)nc(C(=O)OC)c1C(=O)C(C)(C)C`, the growth inhibition was -11.1% (inactive).

Turning to `CN1CCN(CCN2C(=O)c3ccccc3C2=O)CC1`, the growth inhibition was -12.3% (inactive).

As to `CCCCCC(=O)Oc1c(C(C)CC)cc([N+](=O)[O-])cc1[N+](=O)[O-]` (stereo not given), the growth inhibition was 97.5% (active).

With `CC(=O)CC(C)(C)S(=O)(=O)c1ccc(C)cc1`, the growth inhibition is 4% (inactive).

Regarding `NC(=S)NNC(=O)c1ccncc1`, the growth inhibition is 13.3% (inactive).

Take `O=C1CC(=C=Nc2ccccc2)C(=O)N1c1ccccc1`: the growth inhibition was 3.6% (inactive).

With `CC1CCCC(C)(c2ccccc2)/C1=N\Nc1ccc([N+](=O)[O-])cc1[N+](=O)[O-]` (stereo not given), the growth inhibition was 36.2% (inactive).

Take `CC(=O)OCC1OC(N2C(c3ccccc3)=CC(c3ccco3)C(C#N)=C2S)C(OC(C)=O)C(OC(C)=O)C1OC(C)=O` (stereo not given): the growth inhibition was 0.95% (inactive).

For the molecule `Cc1cc(OCCOC(=O)Nc2ccccc2C(F)(F)F)cc(C)c1Cl`, the growth inhibition was -7.6% (inactive).

Consider `Nc1nc2c(c(-c3ccc(Cl)cc3)n1)CN(CCCC(=O)O)C2=O`, for which the growth inhibition is -1.8% (inactive).

Consider `Cc1ccc(NC(=O)CCC(=O)C(C#N)c2ccc(Cl)cc2)cc1C` (stereo not given), for which the growth inhibition is -8.25% (inactive).

`C=CCN1C(=O)c2ccccc2S1(=O)=O`: the growth inhibition is 8.2% (inactive).

`N#CC1=CNc2ccccc2N=C1N`: the growth inhibition is 8.55% (inactive).

As for `O=C1C(O)=CC(=C(c2ccccc2)c2ccccc2)c2cc(Br)ccc21`, the growth inhibition is 33.7% (inactive).

Turning to `COc1cc(C(=O)O)c(Br)c(OC)c1OC`, the growth inhibition was -1.55% (inactive).

For the molecule `CC(=O)OCCCC(=O)Nc1cc([N+](=O)[O-])ccc1OCc1ccccc1`, the growth inhibition is 12.4% (inactive).

For the molecule `CCCC(=O)OCC(C)(C)CC(C)C`, the growth inhibition is -9.55% (inactive).

In the case of `CNC(=O)c1ccc[n+](CC(=O)NCc2ccccc2)c1`, the growth inhibition is -1.8% (inactive).

With `CC1=CC(=N/S(=O)(=O)c2ccccc2)/C2CC(C)=C(C)CC2/C1=N\S(=O)(=O)c1ccccc1` (stereo not given), the growth inhibition was 82.6% (active).

On to `CC1OC(OC2C(O)C(OCCc3ccc(O)c(O)c3)OC(CO)C2OC(=O)/C=C/c2ccc(O)c(O)c2)C(O)C(O)C1O` (stereo not given), for which the growth inhibition was 4.75% (inactive).

For the molecule `CCOC(=O)N1C=NC23C(c4ccccc4)C(c4ccccc4)C12C(=O)N(C)C(=O)N3C` (stereo not given), the growth inhibition was -1.55% (inactive).

Take `CCC(Cl)COP(=O)(CC(Cl)CC)OC(C)P(=O)(OCC(Cl)CC)OCC(Cl)CC` (stereo not given): the growth inhibition is 98% (active).

As to `O=C(Nc1ccc([N+](=O)[O-])c2c1C(=O)c1ccccc1C2=O)c1ccccc1`, the growth inhibition is -7.7% (inactive).

In the case of `CCCCCCCCCC(=O)N/N=C\c1cccc2ccccc12`, the growth inhibition is 0.15% (inactive).

Take `Cc1cccc[n+]1CCC(N)=O`: the growth inhibition is -6.55% (inactive).

`CCCCCCCCCCCCCCCCN1C(=O)c2ccccc2S1(=O)=O`: the growth inhibition is -14.7% (inactive).

Turning to `O=C(O)C1C(C2c3ccc(O)cc3Oc3cc(O)ccc32)C2(Cl)C(Cl)=C(Cl)C1(Cl)C2(Cl)Cl` (stereo not given), the growth inhibition was 95.3% (active).

`CC(C)(CCC(=O)O)CCC(=O)O`: the growth inhibition was 16.3% (inactive).

On to `O=P(O)(OCC(Br)CBr)OCC(Br)CBr` (stereo not given), for which the growth inhibition was -12.4% (inactive).

On to `CC1(C)CC(C)(C)CC(O)(C2(O)CC(C)(C)CC(C)(C)C2)C1`, for which the growth inhibition is -0.95% (inactive).

Regarding `CC(=O)OCC1OC(Nc2[nH]c(=O)n(C)c(=O)c2C=O)C(OC(C)=O)C(OC(C)=O)C1OC(C)=O` (stereo not given), the growth inhibition was 2.5% (inactive).

For `CCCCCC(=O)C(C)C1(C(=O)OC)NC(=S)NC(=O)C1C#N` (stereo not given), the growth inhibition is 16.8% (inactive).

Consider `CCCCCCCCCCCC[N+]1(C)CCS(=O)CC1` (stereo not given), for which the growth inhibition was 84.7% (active).

For the molecule `COc1cc(C(O)CCBr)c(OC)cc1C` (stereo not given), the growth inhibition was -23.2% (inactive).

Turning to `O=C(O)CCSCc1ccc(I)cc1`, the growth inhibition was 35.1% (inactive).

Take `CCN(CC)CCCC(C)Nc1nccc(/C=C/c2ccc(Cl)cc2)n1` (stereo not given): the growth inhibition was 9.9% (inactive).

For `CCc1ccccc1NC(=O)C1=C(C)NC(C)=C(C(=O)Nc2ccccc2CC)C1c1ccc(NC(C)=O)cc1`, the growth inhibition is -11.1% (inactive).
